rCAG binder: binders of r(CAG) RNA repeats, primary screen, biochemical, fluorescence. r(CAG) RNA repeat, TO-PRO-1 dye displacement fluorescence. inhibition, % at 3 µM. actives 1.3% (n = 370,000). AID 651821, 2012;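 active means inhibition above the plate cutoff, the mean of all test compounds on that plate plus 3 SD, cut at about 35% in these data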;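 further: higher means more dye released from RNA so lower well fluorescence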
ADAM17 inh: ADAM17 inhibitors, primary screen, biochemical, QFRET; Disintegrin and metalloproteinase domain-containing protein 17 (Homo sapiens), P78536; recombinant ADAM17, EDANS/DABCYL FRET peptide cleavage; inhibition, % at 6.95 µM; actives 0.83% (n = 370,000); AID 720648, 2013;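 active means inhibition above the mean of compounds lying between control limits plus 3 SD, set per campaign, cut at about 8.5% in these data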
NR3A LBD binder: binders of NR3A ligand-binding domain, primary screen, biophysical, differential scanning fluorimetry, uHTS. NR3A LBD differential scanning fluorimetry, Tm shift; 0% = protein alone, 100% = glycine-bound protein. Tm shift relative to glycine control, % at 25 µM. actives 2.5% (n = 340,000);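 active means melting temperature shift of at least 10% of the positive control shift, at one fixed dose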
AHR activator: AHR activators, primary screen, cell-based, luminescence, luciferase reporter, human. AHR-responsive luciferase reporter cells. activation, % at 5 µM. actives 2.5% (n = 320,000). Aryl hydrocarbon receptor (Homo sapiens), P35869; in the data active means activation above about 47%
KLK7 zymogen act: proKLK7 zymogen activators, primary screen, biochemical, fluorescence intensity | Kallikrein-7 (Homo sapiens), P49862 | purified proKLK7, EDANS-DABCYL substrate fluorescence; 100% is mature enzyme control, 0% vehicle | activation, % at 7 µM | actives 0.9% (n = 370,000) | AID 652039, 2013;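 active means activation above the mean of all tested compounds plus 3 SD, computed per campaign excluding outliers beyond control limits, cut at about 13% in these data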
Target sequence (P49862 whole entry, looked up): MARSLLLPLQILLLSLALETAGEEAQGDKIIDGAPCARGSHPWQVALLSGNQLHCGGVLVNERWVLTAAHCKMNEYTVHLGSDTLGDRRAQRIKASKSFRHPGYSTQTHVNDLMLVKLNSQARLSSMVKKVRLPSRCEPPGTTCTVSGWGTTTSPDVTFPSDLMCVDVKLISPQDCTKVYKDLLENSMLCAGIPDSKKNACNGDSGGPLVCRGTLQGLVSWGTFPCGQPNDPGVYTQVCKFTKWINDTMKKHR
ADAM10 inh: human ADAM10 inhibitors, primary screen, biochemical, QFRET, HTS | recombinant ADAM10, EDANS/DABCYL FRET peptide cleavage, 3 h | Disintegrin and metalloproteinase domain-containing protein 10 (Homo sapiens), O14672 | actives 0.62% (n = 370,000) | AID 720582, 2013 | inhibition, % at 7 µM;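 active means inhibition above a per-campaign cutoff equal to the mean of compounds falling between control-based bounds plus 3 SD, cut at about 20% in these data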
ADAM10 ctr: ADAM10 inhibitors, counter-screen for ADAM17 exosite inhibitor project, biochemical, FRET, human ADAM10 | shares compounds with ADAM17 inh | recombinant ADAM10, EDANS/DABCYL FRET peptide cleavage, 3 h | inhibition, % at 6.95 µM | actives 47% (n = 2,900);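 active means mean inhibition over the triplicate runs exceeds the activity threshold set in the earlier primary screen, cut at about 20% in these data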
ADAM17 confirm: ADAM17 inhibitors, hit retest, confirmation, biochemical, QFRET peptide cleavage; actives 65% (n = 2,900); shares compounds with ADAM17 inh; inhibition, % at 6.95 µM; recombinant ADAM17, EDANS/DABCYL QFRET peptide cleavage; AID 743257, 2014;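 active means mean inhibition across replicates above the hit cutoff set in the primary screen, cut at about 8.5% in these data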
Numbers stand for hits; – = inactive; · = no result shown. An excerpt weighted towards active compounds, which were near 7% of everything screened.

SMILES	rCAG binder	ADAM17 inh	NR3A LBD binder	AHR activator	KLK7 zymogen act	ADAM10 inh	ADAM10 ctr	ADAM17 confirm
Cc1cccc(-n2c(O)c(C=NCCCN3CCOCC3)c3ccccc3c2=O)c1	–	–	–	–	–	–	·	·
O=C(N/N=C/c1ccc(N2CCCC2)c([N+](=O)[O-])c1)c1cccnc1	–	9.0	–	–	–	–	21	12
C[C@H](CO)N1C[C@H](C)[C@@H](CN(C)Cc2ccc(Oc3ccccc3)cc2)Oc2c(NC(=O)c3ccncc3)cccc2C1=O	–	12	–	–	–	–	–	–
COCC(=O)N(C)[C@H]1C[C@H]2c3[nH]c4cccc(-c5cccc(F)c5)c4c3CCN2C(=O)[C@H]1[C@H](C)O	–	–	·	·	–	–	·	·
CCN(CC)C(=O)C1=C(C)N(Cc2ccc(F)cc2)C(=O)C(CC(=O)NCCCN(C)C)C1 (centres undefined)	–	–	·	·	–	–	·	·
Cc1nc(SCc2cccc(C(=O)O)c2)nc2c1CCCC2	–	–	–	–	–	–	·	·
CCCOc1ccc(NC(=O)CC2C(=O)Nc3ccccc3N2CC(=O)N2CCCC2)cc1 (centres undefined)	–	–	–	–	–	–	·	·
CC[C@@H](CCC(=O)N(c1ccccc1)c1ccccc1)c1ccc(C)cc1	–	–	·	·	–	–	·	·
C(=N\Nc1nc(Nc2ccccc2)nc(N2CCOCC2)n1)/c1c[nH]c2ccccc12	–	9.2	17.7	–	–	–	–	10.9
COc1ccc(C2CC(=O)C(c3ccccc3OC)=CN2Cc2ccccc2)cc1 (centres undefined)	–	–	·	·	–	–	·	·
Cc1cc(C(=O)NC(=S)Nc2ccccc2N2CCOCC2)ccc1[N+](=O)[O-]	–	–	–	–	–	–	·	·
CCc1ccc(OC)c(S(=O)(=O)Nc2ccc(Cc3ccncc3)cc2)c1	–	9.2	–	–	–	–	–	–
Cc1ccc(NC(=S)NNC(=O)Nc2ccccc2)cc1	–	–	–	–	–	–	·	·
Cc1ccc(NC(=S)NCC23C=CC(O2)C2C(=O)N(c4ccc(C)cc4)C(=O)C23)cc1 (centres undefined)	–	–	–	–	–	–	·	·
CCc1ccc(C(O)c2ncc(-c3cccc(C(F)(F)F)c3)[nH]2)cc1 (centres undefined)	–	11	·	·	–	–	21	11
O=C(NCc1ccco1)c1ccc(S(=O)(=O)N2CCCc3ccccc32)cc1	–	10	–	–	–	–	–	–
Cc1cc(Cl)ccc1OCc1n[nH]c(=S)n1C1CCCCC1	–	9.3	–	–	–	–	30.3	11.0
CC1=C(C(=O)Nc2ccccc2)C(c2cccc([N+](=O)[O-])c2)Nc2nc3ccccc3n21 (centres undefined)	–	8.8	–	–	–	–	–	–
CCCCCC(=O)N1CC2(CC(c3cccc(NC(=O)CC(c4ccccc4)c4ccccc4)c3)=NO2)C[C@@H]1C(N)=O (some centres undefined)	–	9.6	–	–	–	–	29	18
O=[N+]([O-])c1ccc(C(O)C(CO)NC(=S)Nc2ccccc2)cc1 (centres undefined)	–	8.8	–	–	–	–	–	–
C=C(C)C(=O)Nc1cccc(C2=NOC3(C2)C[C@H](C(N)=O)N(C(=O)/C=C/C)C3)c1 (some centres undefined)	–	9.9	–	–	–	–	–	–
CC(C)CN(C(=O)COC(=O)CCC(=O)c1ccc(F)cc1)c1c(N)n(Cc2ccccc2)c(=O)[nH]c1=O	–	13	–	–	–	–	–	–
